Experiment [1] can be described thus: NCI Yeast Anticancer Drug Screen. Data for the rad50 strain (AID 155).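 Note: 0% = growth of vehicle-only cultures of the same strain.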 The conditions noted are these: S. cerevisiae rad50 strain growth inhibition; at 50.0 µM; active compounds read high. Summed up:
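A DNA repair-deficient yeast mutant serves as the test organism; compound-induced growth inhibition is calculated against vehicle-treated cells.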

A short description of experiment [2]: NCI Yeast Anticancer Drug Screen. Data for the mec2-1 strain (AID 157). The conditions noted are these: S. cerevisiae mec2-1 strain, at 50.0 µM, active compounds read high. Summed up: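 mec2-1 yeast strain, carrying an alteration in DNA damage repair or cell cycle control, was exposed to compounds; growth inhibition was measured relative to vehicle-treated controls.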

Experiment [3] can be described thus: NCI Yeast Anticancer Drug Screen. Data for the sgs1 mgt1 strain (AID 161).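 Note: 0% = growth of cultures given vehicle only.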 The conditions noted are these: S. cerevisiae sgs1 mgt1 strain, at 50.0 µM, active compounds read high. Summed up:
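Growth of a repair-deficient yeast mutant was monitored after compound treatment and expressed as inhibition relative to vehicle-treated cultures.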

Experiment [4] in a line: NCI Yeast Anticancer Drug Screen. Data for the cln2 rad14 strain (AID 165).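 Note: 0% = growth equal to vehicle treated cultures.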 The conditions noted are these: S. cerevisiae cln2 rad14 strain, at 50.0 µM, active compounds read high. Summed up:
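Yeast carrying cln2 and rad14 alterations (cell cycle control and DNA damage repair) were exposed to compounds. Growth inhibition was measured against vehicle-treated controls.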

Experiment [5] is described as follows: NCI Yeast Anticancer Drug Screen. Data for the bub3 strain (AID 167). The conditions noted are these: S. cerevisiae bub3 mutant strain, at 50.0 µM, active compounds read high. Summed up:
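Inhibition values come from growth of compound-treated mutant yeast normalised to vehicle-treated controls.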

Experiment [6] in a line: NCI Yeast Anticancer Drug Screen. Data for the mlh1 rad18 strain (AID 175). The conditions noted are these: S. cerevisiae mlh1 rad18 strain growth inhibition; at 50.0 µM; active compounds read high. Summed up:
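Growth inhibition of the yeast strain was measured after compound exposure and expressed relative to vehicle-treated controls. The strain carries defined defects in DNA damage repair.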

About 79,000 compounds went through this panel and 15% of them were active in at least one assay; those are over-represented in the sample as a whole. Values without a mark were called inactive. Activity calls are given as the source filed them. Cut-off read from the data, not from the text of the source: active = growth inhibition above about 70%; inactive = the rest.

For `Cc1ccc2nc(N)nc(N)c2c1`, the growth inhibition in experiment [1] was -12.9%; in experiment [2] it was 7.15%; in experiment [3] it was -8.4%; in experiment [4] it was 3.25%; in experiment [5], -10.6%; in experiment [6], -3.8%.

Consider `Cc1ccc(S(=O)(=O)NC(=O)NCc2cccc(Cl)c2)cc1`, for which the growth inhibition was -0.3% in experiment [1]; 28.2% in experiment [2]; 19.8% in experiment [3]; -15.6% in experiment [4]; 13.9% in experiment [5]; 6.3% in experiment [6].

As for `c1ccc(OCCSCCCCCCCCCCSCCOc2ccccc2)cc1`, the growth inhibition was -5.85% in experiment [1]; -11.8% in experiment [2]; -25.6% in experiment [3]; -12.6% in experiment [4]; -28.6% in experiment [5]; -24.5% in experiment [6].

Take `Cc1ccc2c(c1)-c1c3c(nn1C)-c1ccccc1SC3O2` (stereo unspecified): the growth inhibition in experiment [1] is -0.35%; in experiment [2] it was -7.75%; in experiment [3], -13.1%; in experiment [4] it was -3.6%; in experiment [5] it was -5.75%; in experiment [6], 9.15%.

Turning to `COC(=O)CCS(=O)(=O)Cc1ccccc1`, the growth inhibition is 0.95% in experiment [1]; -1.3% in experiment [2]; -6.95% in experiment [3]; -7.9% in experiment [4]; -1.65% in experiment [5]; -0.5% in experiment [6].

As for `N=C1N=Nc2nc(C(C(=O)c3cccc4ccccc34)c3nc4n(c3O)C(=N)N=N4)c(O)n21` (stereo unspecified), the growth inhibition in experiment [1] was 19.5%; in experiment [2] it was 1.35%; in experiment [3], 14.2%; in experiment [4], 22.1%; in experiment [5], 0.9%; in experiment [6], 26.2%.

Turning to `COc1cccc(C(=O)CCN(C)C)c1`, the growth inhibition in experiment [1] is 33.4%; in experiment [2] it was 0.35%; in experiment [3] it was -2.8%; in experiment [4] it was 12.1%; in experiment [5], 18.1%; in experiment [6] it was 28.1%.

Take `Cc1ccc(N=C=Nc2ccc(C)cc2)cc1`: the growth inhibition was 2.65% in experiment [1]; 2.65% in experiment [2]; -3.05% in experiment [3]; -9.75% in experiment [4]; 2.85% in experiment [5]; -1.5% in experiment [6].

In the case of `CO[Si](C)(C)OC`, the growth inhibition is -6.65% in experiment [1]; -32% in experiment [2]; -7.15% in experiment [3]; 0.3% in experiment [4]; -6.15% in experiment [5]; -13.9% in experiment [6].

For `c1ccc(-c2ccccc2N=C2N=NN=N2)cc1`, the growth inhibition is -1% in experiment [1]; -6.9% in experiment [2]; 2.2% in experiment [3]; -16.4% in experiment [4]; -13.6% in experiment [5]; 6.55% in experiment [6].

Consider `CN1C(c2ccccc2)=C(C#N)C(=O)CC(c2cccs2)N1C` (stereo unspecified), for which the growth inhibition was -8% in experiment [1]; 7.45% in experiment [2]; 33.6% in experiment [3]; -1.5% in experiment [4]; 8.15% in experiment [5]; 8.25% in experiment [6].

Turning to `CCC(C)(C)C(O)c1ccc2c(c1)OCO2` (stereo unspecified), the growth inhibition in experiment [1] was -0.2%; in experiment [2], -13.2%; in experiment [3], 4.1%; in experiment [4] it was -7.65%; in experiment [5] it was 1.3%; in experiment [6] it was -28.5%.

Regarding `Cc1cc(C)c(NS(=O)(=O)c2ccc(Cl)cc2)cc1C`, the growth inhibition in experiment [1] was 94.5% (active); in experiment [2] it was 85.8% (active); in experiment [3] it was 92.2% (active); in experiment [4], 70%; in experiment [5], 87.6% (active); in experiment [6] it was 90.5% (active).

With `CCCC1CC(=O)NC1C(=O)O` (stereo unspecified), the growth inhibition in experiment [1] was -8.75%; in experiment [2] it was -7.85%; in experiment [3], -6.85%; in experiment [4], -21.9%; in experiment [5], -5.25%; in experiment [6], -24.4%.

Consider `C1CCC(C(C2CCCCC2)C2CCCCC2)CC1`, for which the growth inhibition was -16.9% in experiment [1]; -0.65% in experiment [2]; -8.6% in experiment [3]; 28% in experiment [4]; -4.3% in experiment [5]; -11.3% in experiment [6].

On to `CCCCCCCC/C=C/CCCCCCCC(=O)N(C)CC(=O)O`, for which the growth inhibition in experiment [1] is -18.6%; in experiment [2] it was -17%; in experiment [3], 10.8%; in experiment [4], -29.1%; in experiment [5], 22.5%; in experiment [6], -8.05%.

As to `COc1cc(C)c(C2NC(=O)c3ccccc3N2)cc1C` (stereo unspecified), the growth inhibition in experiment [1] is 10.1%; in experiment [2], 2.8%; in experiment [3], -10.1%; in experiment [4], 17.4%; in experiment [5], -2.55%; in experiment [6], -4.55%.

For the compound `Oc1ccccc1C=NCCN(CCN=Cc1ccccc1O)c1ccccc1`, the growth inhibition is 21.1% in experiment [1]; 7.1% in experiment [2]; 26.1% in experiment [3]; 12.8% in experiment [4]; 8.9% in experiment [5]; 32.5% in experiment [6].

`CC(C)(C)c1cc(C(=O)O)ccc1C(=O)O`: the growth inhibition was -4.2% in experiment [1]; 12.1% in experiment [2]; -2.75% in experiment [3]; -4.2% in experiment [4]; -26.4% in experiment [5]; -8.15% in experiment [6].

For the compound `N#CC(C#N)=C/C=C/C=C/c1c(Cl)cccc1Cl`, the growth inhibition in experiment [1] was -6%; in experiment [2] it was 1.8%; in experiment [3], 0.95%; in experiment [4], -3.25%; in experiment [5], -6.8%; in experiment [6], -14.4%.

On to `Cc1cc(C)cc(N=Nc2c(N)nc(N)[nH]c2=O)c1`, for which the growth inhibition in experiment [1] was 4.85%; in experiment [2], -10.7%; in experiment [3], -49.9%; in experiment [4] it was -11.2%; in experiment [5] it was -3.2%; in experiment [6], -7.3%.

The values above are taken from PubChem BioAssay (NCI).
